D2 PAM-1 = D2 dopamine receptor (human) potentiation; AID 485347; 340,000 tested, 0.34% active; potentiation, % at 10 µM; HEK293 T-REx D2, calcium flux, EC20 dopamine potentiation; P14416;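 active means potentiation over 3 SD above the plate norm, cut at about 30% in these data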
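Primary screen. Calcium kinetics in induced HEK293 T-REx D2 cells: compound pre-addition 180 s, EC20 dopamine, 180 s more.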
D2 PAM-2 = positive allosteric modulators of human D2 dopamine receptor; P14416; DiscoveRx D2 beta-arrestin cells, luminescence, 90 min; 100% = 57 uM dopamine signal; potentiation, % (test concentration not listed); 360,000 tested, 0.23% active; AID 624464; in the data active means potentiation above about 50%; inconclusive means mostly about 30% to 49%
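PathHunter D2 cells, attached overnight at 37 deg C, received compound in DMSO plus dopamine at EC20 (50 nM final) for 90 min at 37 deg C. Beta-arrestin recruitment was read as luminescence after 1 h with detection reagent at ambient temperature.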
B2AR arrestin = beta2AR (human) beta-arrestin recruitment activity | P07550 | beta-arrestin recruitment to beta2AR, cell-based reporter | Potency, µM (top dose mostly 46.1 µM), hits mostly activators | 330,000 tested, 0.02% active | AID 492947; active means well fitted activation curve with a large enough effect; inconclusive means small, poorly fitted or top-dose-only effect; further: nearly all actives have a fitted effect of over 65% in size
Target sequence (P07550 whole entry, looked up): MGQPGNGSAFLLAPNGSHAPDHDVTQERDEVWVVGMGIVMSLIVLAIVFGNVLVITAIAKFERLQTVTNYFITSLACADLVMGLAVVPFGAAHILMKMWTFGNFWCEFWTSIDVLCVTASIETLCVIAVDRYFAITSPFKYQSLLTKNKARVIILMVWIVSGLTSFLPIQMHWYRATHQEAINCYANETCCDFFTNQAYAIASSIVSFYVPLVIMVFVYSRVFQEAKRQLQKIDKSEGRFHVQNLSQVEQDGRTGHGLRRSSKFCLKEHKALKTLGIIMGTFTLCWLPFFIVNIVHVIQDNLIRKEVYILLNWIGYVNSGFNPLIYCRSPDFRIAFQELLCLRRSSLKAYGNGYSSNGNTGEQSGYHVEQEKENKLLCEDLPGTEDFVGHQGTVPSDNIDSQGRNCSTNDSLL
D2 ag-1 = agonists of human D2 dopamine receptor. P14416. 340,000 tested, 0.53% active. activation, % at 2 µM. HEK293 T-REx D2 cells, calcium flux agonist mode;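 active means activation over 3 SD above normal in the single-dose calcium agonist read, cut at about 30% in these data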
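Tetracycline-induced HEK293 T-REx cells with force-coupled D2 receptor, plated overnight at 30 C, loaded with no-wash calcium dye. After a 10 s baseline, compound was pin-added and calcium flux read kinetically for 180 s; calcium rises flagged agonists.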
D2 antag = antagonizes the human D2 dopamine receptor | P14416 | HEK293 TREx D2 cells, calcium flux, dopamine EC80 | inhibition, % at 10 µM | 340,000 tested, 2% active | AID 485344; in the data active means inhibition above about 30%; inactive means below that, where a call was filed
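Dopamine at EC80 is the agonist stimulus; test compounds precede it by 180 s. Calcium flux read kinetically in a force-coupled, inducible HEK293 T-REx D2 cell line.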
D2 ag-2 = activates the human D2 dopamine receptor. P14416. DiscoveRx PathHunter D2 beta-arrestin, luminescence, 90 min; 100% = 57 uM dopamine signal. activation, % (test concentration not listed). 360,000 tested, 0.084% active. AID 624465; in the data active means activation above about 40%; inconclusive means between about 15% and that limit
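DiscoveRx PathHunter D2 beta-arrestin cells (2,100/well) attached overnight, then compound-stimulated 90 min at 37 C in HBSS/10 mM HEPES/0.1% Tween-20 buffer; beta-galactosidase complementation read by luminescence after 1 h at ambient temperature. Dopamine 57 uM final (EC100) as control.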
Large screens that a line does not name were inactive. Rows were chosen to be rich in hits. Some 2.4% of all compounds tested hit in one or more screens of this group.

COC(=O)/C=C1\SC(=Nc2ccc(Cl)c(Cl)c2)NC1=O	none (no result: D2 PAM-1)
C/C=C(/C(=C/C)c1ccc(O)cc1)c1ccc(O)cc1	B2AR arrestin 1.5µM
CN(C(=O)c1ccc(S(=O)(=O)N2CCOCC2)cc1)C1CCS(=O)(=O)C1 (centres undefined)	none
COc1ccc(-c2[nH]ncc2/C=N/NC(=O)c2ccc(Br)cc2)c(OC)c1	D2 antag 48
O=c1c(C=Nc2cccc(C(F)(F)F)c2)c[nH]n1-c1cccc(Cl)n1	none
Cc1ccnc(NC(=O)CC(NC(=O)c2ccccc2Cl)c2ccccc2)c1 (centres undefined)	none
CC1CCc2c(sc(NC(=S)NC(=O)c3ccccc3)c2C#N)C1 (centres undefined)	D2 antag 37.5
Fc1ccc(NC(=S)N/N=C/c2cccc(Br)c2)c(F)c1	D2 PAM-1 48
C/C=C/C=C\C(=O)Nc1cccc(C2=NOC3(C2)C[C@@H](C(N)=O)N(C(=O)c2cc([N+](=O)[O-])cc([N+](=O)[O-])c2)C3)c1 (some centres undefined)	none
COc1ccc(-n2c(O)c(/C=N/NS(=O)(=O)c3cc(C)ccc3C)c3ccccc3c2=O)cc1OC	D2 ag-1 41
COC(=O)[C@@]1(Cc2ccc(F)cc2)[C@H]2c3cc(C(=O)N4CCCC4)n(CCc4ccc(O)c(O)c4)c3C[C@H]2CN1C(=O)c1ccccc1	D2 ag-1 87, D2 antag 96 (no result: D2 PAM-2, D2 ag-2)
CSCCC(NS(=O)(=O)c1ccccc1F)C(=O)N1CCCCCC1 (centres undefined)	D2 antag 44
O=C(Cc1csc2ccccc12)NCc1cccc(Br)c1	none (no result: D2 PAM-2, B2AR arrestin, D2 antag, D2 ag-2)
O=C(Nc1ccccc1)c1cc(C2CCCCN2C(=O)c2ccc3c(c2)CCO3)on1 (centres undefined)	none (no result: D2 PAM-1, B2AR arrestin, D2 ag-1, D2 antag)
CC1CC(C)CN(CCCSc2ccccc2)C1 (centres undefined)	none
CCOC(=O)C1C(=O)NC(N2CCCCC2)=NC1c1ccccc1 (centres undefined)	none
COc1ccc(OC)c([N+](=O)[O-])c1C(N)=O	D2 PAM-2 50
CC1CN(C(=O)/C(C#N)=C2\N=C(NC(=O)c3ccccc3Cl)c3ccccc32)CC(C)O1 (centres undefined)	D2 antag 58.9 (no result: D2 PAM-2, D2 ag-2)
COC(=O)c1ccsc1NC(=O)CS(=O)(=O)c1ccccc1	D2 antag 31
Fc1ccc(CSc2ccc(-c3cccs3)nn2)cc1	none
Cn1c(=O)c(C(=O)COC(=O)c2cc(-c3ccccc3)nc3ccccc23)c(N)n(Cc2ccccc2)c1=O	D2 antag 30.6 (no result: D2 PAM-2, D2 ag-2)
Cc1ccc(NC(=O)CN2CCN(C)CC2)cc1Br	none
Cc1ccc(/C(N)=N/OC(=O)c2cccc(F)c2)cc1	none
N#C/C=C/N1CCN(C(=O)c2ccco2)CC1	none
Cc1ccc(S(=O)(=O)NC(=O)NN2CCCCCC2)cc1	D2 antag 34
Cc1noc(/C=C/N(C)C)c1S(=O)(=O)N1CCCC(C(=O)Nc2ccc(F)cc2F)C1 (centres undefined)	D2 antag 54
CCN1/C(=C/C=C/c2oc3ccc(-c4ccccc4)cc3[n+]2CC)Oc2ccc(-c3ccccc3)cc21	D2 ag-1 149, D2 antag 76
Cc1ccc2c(c1)N=C(c1ccc(Cl)cc1)CO2	none
O=C(CN1C(=O)CC(c2ccccc2)S(=O)(=O)c2ccccc21)N1CCOCC1 (centres undefined)	none (no result: D2 PAM-1, D2 PAM-2, D2 ag-2)
CC(=O)Nc1ccc(Cl)cc1-c1ccccc1	none (no result: D2 PAM-1, B2AR arrestin, D2 ag-1, D2 antag)
CCn1cc(C(=O)NCCc2ccc(Cl)cc2)c(=O)c2cc(S(=O)(=O)N(C)C)ccc21	none
Cc1cc(C)nc(OC(C(=O)O)C(OCC(C)C)(c2ccccc2)c2ccccc2)n1 (centres undefined)	D2 PAM-2 72
Cc1cc(C)cc(NCCC#N)c1	none
CCN(C(=O)Cc1ccc(NC2=NC3CS(=O)(=O)CC3S2)cc1)c1ccccc1 (centres undefined)	none (no result: D2 PAM-1, D2 ag-1, D2 antag)
CCCCNc1c(-c2ccc(OC)c(SC3CCCCC3)c2)nc2ccc(C)cn12	D2 ag-2 48 (no result: D2 PAM-1, D2 ag-1, D2 antag)
Cc1ccc(CSc2nnc(-c3ccncc3)o2)c(C)c1	none (no result: D2 PAM-1)
O=C(c1ccccc1F)N1CCCc2ccccc21	D2 PAM-1 39
COC1=CC(=Cc2c(N)n3nc(CC(=O)N4CCCCC4)sc3nc2=O)C=C(OC)C1=O	D2 ag-1 70
CCCCN1C(=O)/C(=C/C=C2\Oc3ccccc3N2CC)SC1=S	D2 ag-1 61.1
CCN1CCCn2c1nc1c2c(=O)n(C)c(=O)n1C	none
CCn1nc(CC(=O)Nc2ccc(-n3cnnn3)c(C)c2)c2ccccc2c1=O	none
O=C(NNC(=S)NC(=O)C12CC3CC(CC(C3)C1)C2)c1ccncc1	D2 ag-1 66
CCOc1ccc(N(CC(=O)Nc2cc(C)ccc2C)S(=O)(=O)c2c(C)[nH]c(=O)[nH]c2=O)cc1	none
CCN(CCCNC(=O)c1cn(CC)c2ccc(S(=O)(=O)N(C)C)cc2c1=O)c1cccc(C)c1	none
O=C(Cc1ccc([N+](=O)[O-])cc1)NNC(=O)c1cccs1	none
COc1ccc(-n2c(CCC(=O)O)ccc2-c2ccc(F)cc2)c(OC)c1	D2 PAM-1 32
COc1cc(OC)cc(C(=O)O/N=C(\N)c2ccncc2)c1	D2 PAM-2 111, D2 ag-2 inconclusive
COc1cc2c(c(OC)c1OC)-c1c(cc(OC)c(OC)c1OC)C[C@H](C)[C@H](C)C2	none
Cc1ccc(NC(=S)c2nc3ccccc3s2)cc1	D2 PAM-1 87
O=C(Oc1ccccc1C(=S)N1CCOCC1)c1ccc([N+](=O)[O-])cc1[N+](=O)[O-]	D2 PAM-2 58, D2 ag-2 inconclusive
COc1ccccc1N1CCN(C2CCCC(C)C2)CC1 (centres undefined)	D2 antag 34
Cc1ccc(Cl)cc1NC(=S)N(CCCN1CCN(C)CC1)Cc1cccs1	D2 antag 45
N/C(=N\OC(=O)c1ccc(F)cc1)c1ccccc1	D2 PAM-2 72, D2 ag-2 inconclusive
Cc1nn(CC(=O)NCC(C)c2ccccc2)c(=O)c2cccn12 (centres undefined)	none
COc1ccc(OC)c(NC(=O)CCCN2C(=O)C3C4C=CC(C4)C3C2=O)c1 (centres undefined)	none
CCOc1ccccc1C(=O)NC1CCN(Cc2ccccc2)CC1	D2 antag 89.2
O=C(c1ccc(S(=O)(=O)c2cccc(Cl)c2)c([N+](=O)[O-])c1)N1CCN(Cc2ccccc2)CC1	none
Cn1c(C(=O)NCCCN2CCN(c3ccc(F)cc3)CC2)cc2c(=O)n(C)c3ccccc3c21	none (no result: D2 PAM-1, B2AR arrestin, D2 ag-1, D2 antag)
COc1ccc(CN2CCN(c3ccc(F)cc3)CC2)c(OC)c1OC	D2 antag 33
CCCn1c(SCC(=O)NC2CCCCC2)nnc1-c1cccnc1	none (no result: D2 PAM-1)
COc1ccc(/C=C(/NC(=O)c2ccccc2)C(=O)N/N=C/c2cccs2)cc1OC	none
O=C(CCc1nc2ccccc2c(=O)[nH]1)Nc1cc(Cl)ccc1N1CCCCC1	D2 antag 43
CCOC(=O)C1CCN(C(=O)CN(c2ccc(Oc3ccccc3)cc2)S(C)(=O)=O)CC1	none
O=C(O)c1cccc(NC2=C(Cl)C(=O)c3ccccc3C2=O)c1	D2 ag-2 41 (no result: D2 ag-1, D2 antag)
